According to the supplement of paper PMC11417369:
± gives the standard deviation of the averaged measurements. The full ranking holds about 25,000 sequences; the median of “ln(normalized median fluorescence intensity)” is about 7.9, and the highest 2% start at about 11. This is one part of a sample in which the highest values are shown more often than they occur.

These sequences were tested on PfAP2-I AP2 domain 3 (GST-tagged) (assay: gcPBM binding intensity (ln(normalized median fluorescence intensity)); higher = stronger DNA binding).
How it was run: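 The binding buffer was 1× PBS containing 1% milk, 0.2 mg/ml BSA, 0.5% salmon testes DNA and 0.03% Triton X-100. In it, GST-tagged P. falciparum DNA-binding domains expressed in E. coli were applied for 1 h to an Agilent 4 × 180k array of primer-extended double-stranded 36-bp intergenic genomic probes plus negative controls. Binding intensity, read with Alexa488 anti-GST antibody and a 488 nm scan, is the highest Masliner-normalised natural-log median intensity across replicate spots of either probe orientation.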

| Sequence | gcPBM binding intensity (ln) |
| --- | --- |
| TTTATTTTCATATGAACACACATATAAATATTATAA [CACACA_site7172] | 7.87 ± 0.41 |
| TGAGCACAAATACAGGTGCATATAAAATATATGACG | 10.3 ± 0.3 |
| ATCGGTAATATTAACACACACATTTATTTATATTTA [CACACA_site6638] | 7.96 ± 0.58 |
| TTATTATTATATGAATGTACTTAAAAATACATTTTG [XGTACX_site2959] | 7.43 ± 0.49 |
| ATAGGCACTTTTTGCACACGTATGAATAACAAAATA [CACACA_site5069] | 9.54 ± 0.13 |
| TATATATATATATTCACACATAAAAATAAAATAAAA [CACACA_site4774] | 9.2 ± 0.13 |
| ATATATCATATTATAGTGCATTTATAATAATATTAT | 10.8 ± 0.13 |
| ATGGATTATACGTGCACACATATATACAAATAAATA [CACACA_site640] | 11.19 ± 0.035 |
| TTGTGTAAATGTTAAGTGCATTTGGTAAAATATAAA [GTGCAC_site9699] | 9.51 ± 0.11 |
| TATATATATATATATGTGCACATTTATTGCCTTTGC | 9.76 |
| TTAATTTATTTATGCACACATATATAATTACCCATA [CACACA_site682] | 10.2 ± 0.67 |
| TATTTTGCAAAATGTGCATGTTGTGTATTATGTGAC [TGCATGCA_site59] | 8.97 ± 0.51 |
| TTTGCGTAGAAATGTGTGCACTGATATTTATAATAA [GTGCAC_site9526] | 10.6 ± 0.035 |
| ACTTCATTTTTTTTATGTACACAGAAGATTTACAAA [XGTACX_site4021] | 8.44 ± 0.47 |
| TTTTTTATTGTGATACGTATATTATTTTATGATAAA [CACACA_negctrl_site1591] | 8.04 ± 0.6 |
| AAGATATCTAAGGAAATTAAACTACCAAAATATATA [TGCATGCA_negctrl_site338] | 7.39 ± 0.59 |
| AATATAATATAATGCACACATAAAAAAAAAAAAATC [CACACA_site1303] | 11 ± 0.64 |
| TATTAAAGCACCCATGCACACACACTAAGGAAAAGA [CACACA_site7961] | 11.6 ± 0.71 |
| TATTTGTATAAATAAAAATAATATATATCAAATAAC [CACACA_negctrl_site218] | 7.57 ± 0.55 |
| TAATATAAAGAAATATCAATAATTTGGGCAAATGCC [GTGCAC_negctrl_site621] | 7.53 ± 0.45 |
| AAAATAAATAAATATACACACCATATATATATTTTT [CACACA_site5573] | 7.61 ± 0.39 |
| TAAAATAAATTGTGCACACATATTTATAAATATGAA [CACACA_site2331] | 11.3 ± 0.35 |
| AATAATCTATATTGTACACACAAAATGGGAAAAAAA [CACACA_site6969] | 8.11 ± 0.73 |
| AAGGAATATGTATATACACACAGGTACATATATATA [CACACA_site441] | 8.16 ± 0.71 |

| Sequence | gcPBM binding intensity (ln) |
| --- | --- |
| GAATAATATGGACATACACACATATACATACCTATA [CACACA_site7075] | 8.07 ± 0.59 |
| CATGAGGTATAAAAGGTGCAAATTAATGAGAACATT | 11.1 ± 0.36 |
| ATTTTTAATTTTTTCACACATATATTTAAAATAAAA [CACACA_site4799] | 7.94 ± 0.49 |
| GCTTCTTAATATCATACACACATAGATATATTTATA [CACACA_site5676] | 8.11 ± 0.58 |
| TTTATTTTATCATTTGCACACGCACCCCCACATAAA [CACACA_site8007] | 10.4 ± 0.26 |
| ATTCACAAATATATGGTGCATAATATATATATATAT [GTGCAC_site9674] | 11.31 ± 0.078 |
| TGGGCACCCATATACACACACAAATACAATGATAAA [CACACA_site4762] | 7.78 ± 0.28 |
| CATCATAGAGTGGAGTGTACAAATATGTCAACATAT [XGTACX_site2264] | 7.99 ± 0.55 |
| TATAAGTAGATAAGGGTGCACAATATAAATATATAG | 11.55 ± 0.021 |
| TATATTAACAAAATGGTGCAATAATTTCTATATTAT [GTGCAC_site9857] | 11.3 ± 0.61 |
| CATATATAAAATATATGTACTTATAGAACATAATTT [XGTACX_site1936] | 7.3 ± 0.35 |
| CACCCTTTACACAAGGTGCATACTTTATTATATTTT [GTGCAC_site9778] | 9.305 ± 0.049 |
| TATATACCACATTGTTGTACGACACATTTACATTTT [XGTACX_site8370] | 8.21 ± 0.57 |
| GGGATATTTTAAAGGGTGCATATTATTAAAATAATG | 10.7 ± 0.51 |
| TAATTATTCTATTAAGTGCATATATTTTTAAAAAGA | 9.89 ± 0.3 |
| TTCCAAGAAATAATAGTGCATTATTCATTTTAATAA | 11.5 ± 0.42 |
| TTTTTTTTTTTTTTCTGTACTTAAAAAGGGGGAGAA [XGTACX_site3799] | 8.79 ± 0.7 |
| ATGAAATATGCACAGTGTACTTTTATGAGGAACATA [XGTACX_site426] | 9.045 ± 0.064 |
| ACATTAAGACACATTGCACACGTGCACCCATAGAAA [CACACA_site8029] | 10.965 ± 0.007 |
| ACACATACATACATATGTACATATATACATATATAC [XGTACX_site5559] | 8.45 ± 0.83 |
| CATTATAAAAAATAAAAAAGAAATAATTGTATATGC [CACACA_negctrl_site478] | 7.77 ± 0.68 |
| AAAATTATAATAATATGTACTTAAAAAATTTATATA [XGTACX_site632] | 7.54 ± 0.2 |
| GATTAACAACATATTAGTACATATATTATATATATA [XGTACX_site7646] | 8.61 ± 0.23 |
| GTAATATTAATATAATGTACAAAATGAAACATATAT [XGTACX_site6219] | 7.71 ± 0.57 |

| Sequence | gcPBM binding intensity (ln) |
| --- | --- |
| TTTAATCATATGTTATATAATAAGCCCCCCCCCCAA [CACACA_negctrl_site486] | 11.1 ± 0.63 |
| ACAATGTCATTTGCTAGTACGCATATTGGTTGTAAA [XGTACX_site8924] | 7.76 ± 0.24 |
| ATTTATGGAAAAAGAACACACAATCAAACAAAAATA [CACACA_site3707] | 8.01 ± 0.57 |
| AGTAGTCTGGAGAAAAGTACATAGTATCTGGTAGCT [XGTACX_site2027] | 7.98 ± 0.52 |
| TTTTTTGTTTGAATGGTGCATTTTGTAATTATATTT | 10.3 ± 0.41 |
| TAATTAATTTATTAGTTGCACTGTACCATTAGAGTA | 9 ± 0.11 |
| TTTTATATCTACCTTTGTACATATTTATTTTTTTTA [XGTACX_site7872] | 8.01 ± 0.74 |
| TAAATAGTTATAAAAGTGCAAAAAAAAAAAAAAAAA [GTGCAC_site9550] | 10.1 ± 0.53 |
| CATATTCCCCCCCACACACACACACGCATACATACC [CACACA_site7148] | 10.8 ± 0.33 |
| AATTTAATATAATGCACACATAAAAAAAAAAAAAAA [CACACA_site123] | 11.2 ± 0.78 |
| AAATTTATTATATATACATGCAATCATAAATAATGT [TGCATGCA_site539] | 7.68 ± 0.48 |
| TATATATGTATAAGAGTGCATATGCATATATGTATA [GTGCAC_site9692] | 9.85 ± 0.014 |
| TTTATATATTTTGTCGTGCACATTTGGAAAATTACA [GTGCAC_site9776] | 10.8 ± 0.16 |
| AACCCTTTTGATTTTTCTTTTTTTTTTTTTTTAAAT [CACACA_negctrl_site1667] | 7.5 ± 0.69 |
| ATGCTTATTATTTATTGTACTGAATAAATATATCTG [XGTACX_site4483] | 7.79 ± 0.46 |
| ATGGCATAAATATATGCACACACAAAAAAAAAAAAA [CACACA_site7902] | 8.98 ± 0.11 |
| TTGTAATTTATTCAAACACACAATTTGGACCTTTTT [CACACA_site1063] | 7.45 ± 0.51 |
| TTTGTGTATATAACAGTGCAATATTATAAATATAAA [GTGCAC_site9750] | 10.5 ± 0.51 |
| TGCCATCATATCATAGGTACACAAACATATAAAGAA [XGTACX_site4137] | 8.22 ± 0.82 |
| TATATATAATATTATACACACATATCTGCATAATAT [CACACA_site4202] | 8.13 ± 0.49 |
| AATCTAATATAATGCACACATAAAAAAAAAATCAAA [CACACA_site2714] | 10.7 ± 0.74 |
| TTTGTGGTTACATGTGCACACACTTATTTCGTTCTT [CACACA_site1435] | 9.38 ± 0.4 |
| TAAAATAATTTATGCATACACACATATATATATATA [CACACA_site4021] | 9.49 ± 0.26 |
| TTTTAATATATAGAGTAACAAATTTGTCTATTAATA [CACACA_negctrl_site1495] | 7.5 ± 0.58 |

| Sequence | gcPBM binding intensity (ln) |
| --- | --- |
| TTCTTTATATACAAACCAAAATATTATGTATAATAA [CACACA_negctrl_site15] | 7.62 ± 0.33 |
| TTTTTTTTTTCTTTTTGTACATATTCATAACAAGTA [XGTACX_site2784] | 8.12 ± 0.5 |
| TTTCTAGTTACAAGAGTGCATAATATATAAAAATAA [GTGCAC_site9874] | 10.9 ± 0.56 |
| TACTTATTTGATTGGGTGCATATATATAGTATGTAT [GTGCAC_site9845] | 11 ± 0.73 |
| AATATACATAACAAGGTGCAAAAAATATTGTTCATA [GTGCAC_site9499] | 10.4 ± 0.26 |
| TAGTTCTTTTAATTTAGTATTATACAATATTGGAAA [CACACA_negctrl_site521] | 7.49 ± 0.47 |
| AATGAATATAGTACTGAATGTAATTTAAGGTTTTCC [CACACA_negctrl_site1548] | 7.53 ± 0.68 |
| AACAAACAAATAGTTTATTTTGATTTTTTTAAAAAT [CACACA_negctrl_site693] | 7.36 ± 0.65 |
| TACTGCCTTCCATACCCACACACTTCCCATATATTT [CACACA_site2705] | 8.44 ± 0.69 |
| TATGTGTGCAAAAACTGTACACATTAAAGGTATATA [XGTACX_site7627] | 9.32 ± 0.28 |
| TTATTAAAAATGGTATGTACGCACATAATATATATA [XGTACX_site3230] | 8.56 ± 0.51 |
| ATATGCACTCATTGTGCACACGCATATTACGAAAAG [CACACA_site2637] | 11 ± 0.35 |
| GTTTATCACAGCCACGCACACATAATATCTGTATAT [CACACA_site5929] | 8.18 ± 0.59 |
| ATGTTAATAACTTGTGGTACTGTTATAATTTAGTAA [XGTACX_site2114] | 7.71 ± 0.42 |
| AAAAAAAAGTTGTAAGTGCATGTATATAATAATATT | 8.42 ± 0.54 |
| TTTAAATATAATTGGAGTACTTATAATATATATATA [XGTACX_site7247] | 8.97 ± 0.12 |
| TATACTTTATATATTTTGTATATATATTTTTTTTAT [TGCATGCA_negctrl_site530] | 7.5 ± 0.28 |
| AAAAACTTATATGATACACACGATAAACAAAATAAA [CACACA_site1039] | 7.91 ± 0.42 |
| AAAATCAAGTAGTATAAAGTAAGTATCATAAAAATA [CACACA_negctrl_site1554] | 7.63 ± 0.59 |
| AATAGCTAGCTGTGCACACAAACATATTTTCCAAAT [CACACA_site880] | 9.55 ± 0.16 |
| CTTATATATACGTGCACACATATATATAAGATATAT [CACACA_site1752] | 11.03 ± 0.11 |
